Source: PubChem BioAssay (National Center for Advancing Translational Sciences (NCATS))
This is a sample that favours compounds with a hit; in the whole collection about 0.8% have one here.
Tb PGK inh – blocks T. brucei phosphoglycerate kinase; P07378; PGK/GAPDH coupled, Kinase-Glo luminescence, 60 min; Potency, µM (doses to about 57.5 µM), for the others: at the top dose activity change, negative = inhibition, actives largely listed as inhibitors; 0.043% of 380,000 active; note: potency is the fitted concentration of half-maximal effect; % is set by controls: 0 for no effect and ±100 for the full control effect; nearly all actives have a fitted effect of over 60% in size
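Recombinant glycosomal PGK reaction used 1,3-bisphosphoglycerate generated in-well by GAPDH (100nM final) in 100mM TEA pH 7.6, 5mM MgCl2, 0.01% Tween-20. After 60 minutes at room temperature, ATP was read by Kinase-Glo Plus luminescence end-point.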
APEX1 inh – inhibitors of human APE1 endonuclease; recombinant APE1, TAMRA/BHQ-2 abasic DNA cleavage fluorescence; Potency, µM (series often up to 65.8 µM), for the others: at the highest dose activity change, negative = inhibition, actives largely listed as inhibitors; 0.35% of 350,000 active; AID 2517;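 note: potency is the fitted concentration of half-maximal effect; plate controls were vehicle for no effect and reference inhibitor for full effect; nearly all actives have a fitted effect of over 55% in size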
Target sequence (P27695 whole entry, looked up): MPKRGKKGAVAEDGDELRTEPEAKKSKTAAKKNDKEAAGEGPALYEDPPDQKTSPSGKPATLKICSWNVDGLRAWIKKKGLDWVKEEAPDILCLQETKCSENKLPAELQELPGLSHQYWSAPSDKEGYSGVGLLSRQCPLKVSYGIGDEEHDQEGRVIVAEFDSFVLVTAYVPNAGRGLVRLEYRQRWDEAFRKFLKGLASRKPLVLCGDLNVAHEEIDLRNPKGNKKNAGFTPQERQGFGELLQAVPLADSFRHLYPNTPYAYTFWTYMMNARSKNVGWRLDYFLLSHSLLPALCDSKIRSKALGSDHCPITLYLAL
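Step 1: APE1 (0.75 nM) with compound, 15 min RT. Step 2: add 50 nM fluorophore/quencher THF duplex. Step 3: three fluorescence reads 60 s apart (525/598 nm); read 3 minus read 1 = reaction progress.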
Tb PFK inh-1 – inhibitors of T. brucei phosphofructokinase; O15648; T. brucei PFK, ADP-Glo luminescence; Potency, µM (highest dose often 57.5 µM), for the others: top-dose activity, negative = inhibition, hits mostly inhibitors; 0.17% of 330,000 active;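 note: potency is the fitted concentration of half-maximal effect; 0% = uninhibited 1x PFK enzyme wells and -100% = no-enzyme wells; nearly all actives have a fitted effect of over 60% in size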
Target sequence (O15648 whole entry, looked up): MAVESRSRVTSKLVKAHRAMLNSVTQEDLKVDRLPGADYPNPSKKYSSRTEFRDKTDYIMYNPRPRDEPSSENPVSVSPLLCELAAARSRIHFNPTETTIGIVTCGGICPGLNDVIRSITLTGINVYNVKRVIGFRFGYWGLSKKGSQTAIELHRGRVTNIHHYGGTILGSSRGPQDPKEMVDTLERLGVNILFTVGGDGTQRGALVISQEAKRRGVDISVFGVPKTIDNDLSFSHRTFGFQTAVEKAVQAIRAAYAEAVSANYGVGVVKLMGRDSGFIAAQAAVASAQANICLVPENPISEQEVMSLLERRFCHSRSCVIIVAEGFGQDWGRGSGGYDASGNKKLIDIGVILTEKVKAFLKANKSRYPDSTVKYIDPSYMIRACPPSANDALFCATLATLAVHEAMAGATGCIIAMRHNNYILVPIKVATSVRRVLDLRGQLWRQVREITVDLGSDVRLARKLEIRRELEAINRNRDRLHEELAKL
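In TEA buffer at pH 8.0 with 5 mM MgCl2, enzyme (1.25 nM) converted F6P (0.5 mM) and ATP (0.1 mM) for 45 min at room temperature. ADP product was read by luciferase luminescence.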
FEN1 inh – inhibitors of human flap endonuclease 1. P39748. Recombinant FEN1 flap cleavage, fluorescence, 15 min. Potency, µM (titrated, usually from 114 µM), without a hit: top-dose activity change, negative = inhibition, actives largely listed as inhibitors. 0.35% of 390,000 active. AID 588795; note: potency is the fitted concentration of half-maximal effect; % is set by controls: 0 for no effect and ±100 for the full control effect; nearly all actives have a fitted effect of over 65% in size
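Read-out was taken twice, immediately and after 15 min, following addition of 50 nM substrate to 10 nM FEN1 that had sat with test compound for 15 min at room temperature. Curves came from a four-parameter Hill model.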
TDP1 block – blocks human tyrosyl-DNA phosphodiesterase 1 | 0.28% of 350,000 active | recombinant TDP1, AlphaScreen DNA substrate cleavage | Potency, µM (top dose mostly 130 µM), for inactives: at the top dose activity change, negative = inhibition, most hits filed as inhibitors | Q9NUW8; note: potency is the fitted concentration of half-maximal effect; % is set by controls: 0 for no effect and ±100 for the full control effect; nearly all actives have a fitted effect of over 40% in size
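E. coli-derived human Tdp1, 1 nM final. Cpd preinc 15 min RT; substrate 15 nM final, 5 min RT; AS bead mix 10 ug/ml final, 10 min RT. Signal loss = tyrosine-FITC cleavage. No-enzyme wells = max signal.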
PI4K2A block – blocks human PI4K2A kinase activity; Q9BTU6; purified PI4K2A, ADP-Glo luminescence, 1 h; active compounds read low; activity change, negative = inhibition, % at 76.9 µM; 0.13% of 420,000 active; AID 1346378; in the data active = activity change below about -50%; inconclusive = mostly about -30% to -49%;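 note: -100% = wells without enzyme as full effect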
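ADP-Glo luminescence measured ADP generated by PI4K2A enzyme (4 ug/mL before mixing) with 1.2 mM PI substrate (pre-mix) and 300 microM ATP (pre-mix). Tris pH7.5 buffer with MgCl2, Triton X-100; 1 h reaction at ambient temperature.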
TbPFK ATP – Tb phosphofructokinase inhibition, orthogonal luminescence. Tb PFK enzyme, ATP depletion, Kinase-Glo Plus luminescence. Potency, µM (titrated, usually from 57.5 µM), for the others: at the top dose inhibition. AID 504636. shares compounds with Tb PFK inh-1. 47% of 1,100 active; calls by dose curve; note: potency is the fitted concentration of half-maximal effect; nearly all actives have a fitted effect of over 60% in size
Tb PFK inh-2 – validation of T. brucei phosphofructokinase inhibitors. shares compounds with Tb PFK inh-1. purified T. brucei PFK, ADP-Glo luminescence, 45 min. Potency, µM (top dose mostly 57.5 µM), for inactives: at the top dose activity change, negative = inhibition, hits mostly inhibitors. 41% of 1,100 active. AID 504637;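 note: potency is the fitted concentration of half-maximal effect; plate controls were full PFK enzyme control for no effect and no enzyme control for full effect; nearly all actives have a fitted effect of over 60% in size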
* = called active by the depositor; i = inactive; ? = inconclusive; . = no result shown; [ ] = another dose, or the depositor's remark. Unless noted, calls come from the whole dose curve; as a rule, active = well fitted curve in the direction sought with a large enough effect; inconclusive = small, poorly fitted or top-dose-only effect, or another doubt; inactive = no such curve, though single readings can be large; an effect the other way counts as inactive or inconclusive.

SMILES | Tb PGK inh | APEX1 inh | Tb PFK inh-1 | FEN1 inh | TDP1 block | PI4K2A block | TbPFK ATP | Tb PFK inh-2
CN1C(=S)SC(N(O)C(=O)Nc2ccc(Cl)c(Cl)c2)C1(C)C (configuration not stated) | -6.9% | -1.9% | ? | -11.7% | 7.9% | 2.2 | ? | ?
C=CCC1(C(C)CC)C(=O)NC(=O)NC1=O (configuration not stated) | . | . | . | . | . | 0.9 | . | .
O=C(CSc1ccc(F)cc1)Nc1ccc2c(c1)C(=O)NC2=O | i | -2.5% | ? | 0.1% | -2.0% | -3.0 | ? | ?
Cc1cc(C)n2c(=S)[nH]nc2n1 | -8.8% | 8.1% | ? | -0.9% | 3.1% | -2.9 | 26.9µM* | ?
CC1(C)CC(=O)C2=C(C1)OC1=C(C(=O)CC(C)(C)C1)C2c1ccc(O)cc1O | 3.1% | -2.7% | ? | -13.8% | -8.0% | 12.2 | 1.69µM* | 1.35µM*
COc1cc2c(cc1OC)C1C(=O)c3c(cc4c(c3O)C=CC(C)(C)O4)OC1CO2 (configuration not stated) | . | 4.4% | . | . | 20.8%[56.1 µM] | . | . | .
C=CCC1([C@H](C)CCC)C(=O)NC(=O)NC1=O | . | . | . | . | . | i | . | .
CC1COC2(c3ccccc3Cl)c3cc(Cl)ccc3NC(=O)CN12 (configuration not stated) | . | . | . | . | . | 0.6 | . | .
CCC12CCN(C)CC1Oc1c(C)cccc12 (configuration not stated) | . | 12.0% | . | . | . | . | . | .
CC[C@@H](CO)NC(=O)[C@H]1C=C2c3cccc4[nH]cc(c34)C[C@H]2N(C)C1 | . | -7.7% | . | . | 4.8% | . | . | .
O=C1C=C(NCc2ccc(Cl)c(Cl)c2)C2(CCCCC2)O1 | -4.9% | -2.3% | 16.9µM* | -9.7% | -5.7% | 0.0 | 6.01µM* | 23.9µM*
CC[C@@H]1CN2CCc3cc(OC)c(OC)cc3[C@@H]2C[C@@H]1C[C@H]1NCCc2cc(OC)c(OC)cc21 | . | 12.3% | . | . | 14.5%[56.1 µM] | . | . | .
COc1cc2c(cc1OC)CN(c1ccc([N+](=O)[O-])c(C(F)(F)F)c1)CC2 | i | 24.3% | ? | ? | 5.3% | 6.9 | ? | ?
O=c1[nH]c2ccccc2n1C1CCNCC1 | . | . | . | . | . | -1.3 | . | .
O=C1NC(=O)C(=Cc2cccc(OCCOc3ccccc3)c2)C(=O)N1 | -2.9% | 9.4% | 0.0% | -27.1% | . | -26.0 | . | .
CCC(=O)C(CC(C)N(C)C)(c1ccccc1)c1ccccc1 (configuration not stated) | . | . | . | . | . | i | . | .
O=C(Cc1cccc2ccccc12)Nc1cc(C(=O)O)cc(C(=O)O)c1 | -1.4% | 9.2% | 8.49µM* | 24.0% | 7.8% | 1.2 | 1.9µM* | ?
CC(=O)[C@H]1[C@H]([C@H](O)[C@H](O)CO)O[C@](O)(C(=O)O)C[C@@H]1O | -9.6% | -37.6% | 1.69µM* | 5.6% | . | -3.3 | ? | -16.2%
CC(Cl)(Cl)Cl | . | 14.8% | . | . | 7.0% | . | . | .
CC(=O)C1CCC2C3CCC4CC(C)(O)CCC4(C)C3CCC12C (configuration not stated) | . | -1.5% | . | . | 8.2% | . | . | .
Cc1c(N=Cc2ccc(O)c(Br)c2)cccc1[N+](=O)[O-] | -9.3% | 5.6% | 26.9µM* | 7.8% | -3.8% | -3.2 | ? | ?
C[C@@H]1CC2=CC(=O)CC[C@@H]2[C@H]2CC[C@@]3(C)[C@@H](CC[C@]3(C)O)[C@@H]21 | . | . | . | . | . | 2.0 | . | .
Nc1ccc([N+](=O)[O-])cc1O | . | 17.5% | . | . | 6.5% | i | . | .
Cc1nnc(NC(=O)c2cc(-c3ccco3)nc3ccccc23)s1 | . | -71.5% | ? | . | -8.6% | . | 9.53µM* | ?
COc1cccc(NC(=O)c2cc(-c3ccc(C)o3)nc3ccccc23)c1 | -10.6% | ? | ? | -18.4% | . | 1.6 | ? | ?
SMILES | Tb PGK inh | APEX1 inh | Tb PFK inh-1 | FEN1 inh | TDP1 block | PI4K2A block | TbPFK ATP | Tb PFK inh-2
CCOC(=O)Cc1csc(-n2sc3ccccc3c2=O)n1 | -11.1% | 8.9% | 10.7µM* | ? | 6.6% | -10.6 | ? | ?
C=C(C)C(=O)Nc1cccc(C2=NOC3(C2)C[C@@H](C(N)=O)N(C(=O)c2ccc(Cl)cc2)C3)c1 (some centres not stated) | 2.24µM* | ? | 9.53µM* | ? | 12.6µM* | -8.4 | 0.675µM* | 0.953µM*
Clc1cccc2c3c([nH]c12)CCNC3 | i | -4.4% | ? | -3.0% | . | 0.0 | ? | ?
C[C@@H]1O[C@@H](O[C@@H]2[C@@H](O)[C@H](OCCc3ccc(O)c(O)c3)O[C@H](CO)[C@H]2OC(=O)/C=C/c2ccc(O)c(O)c2)[C@H](O)[C@H](O)[C@H]1O | 0.2% | 8.3% | 1.69µM* | ? | -3.5% | -5.1 | 4.78µM* | 4.78µM*
CCNC(=O)[C@H]1O[C@@H](n2cnc3c(N)ncnc32)[C@H](O)[C@@H]1O | -7.7% | 14.2% | -0.9% | 2.5% | 8.5% | -12.7 | . | .
CCc1nnc(NC(=O)c2cc(-c3ccc(C)o3)nc3ccccc23)s1 | i | 34.3% | 4.78µM* | -12.5% | 4.4% | -3.5 | 4.78µM* | 6.75µM*
CC1=NOC(=O)/C1=C\c1ccc(-c2cccc(Cl)c2)o1 | -4.5% | ? | 21.3µM* | 50.1µM* | 1.0% | -8.9 | 6.01µM* | 10.7µM*
Cc1ccc(C)cc1 | . | 1.4% | . | . | 16.6% | . | . | .
COc1cccc(NC(=O)c2cccn(Cc3ccccc3C)c2=O)c1 | 5.8% | . | . | 11.5% | -3.3% | -3.8 | . | .
COc1cc(/C=C/c2[nH]c(=O)[nH]c(=O)c2[N+](=O)[O-])cc([N+](=O)[O-])c1O | . | -10.1% | ? | ? | . | -20.1 | -25.1% | ?
COc1ccc(C(CNC(=O)Cc2ccc(Cl)c(Cl)c2)N2CCCCC2)cc1 (configuration not stated) | -3.4% | 16.4% | -7.1% | -2.9% | 4.1% | 3.7 | . | .
CC1CCCC(C)N1C(=O)CSc1nc2c(c(=O)n(C)c(=O)n2C)n1C (configuration not stated) | -1.5% | 63.6% | -1.7% | 9.2% | 7.6% | -0.2 | . | .
Cc1cc(C)c2c(=O)n(CC(=O)NC3CCCC3)sc2n1 | -4.5% | 2.6% | 6.01µM* | ? | . | 9.2 | ? | 5.36µM*
Cc1ccc(-n2c(N)c(C(=O)N3CCN(C)CC3)sc2=S)cc1 | -7.3% | 0.9% | 13.5µM* | 0.6% | 3.4% | 4.5 | 3.79µM* | 9.53µM*
